From PubChem BioAssay
Most compounds without a hit are left out; they make up all but 2.3% or so of the library.
CHRM1 agonist – human M1 muscarinic receptor agonists, primary screen, Fluo-8 calcium fluorescence, CHO-K1 cells, HTS; 360,000 tested, 0.33% active; CHO-K1 hM1, agonist mode; 0% DMSO, 100% acetylcholine EC100; activation, % at 3 µM; Muscarinic acetylcholine receptor M1 (Homo sapiens), P11229; AID 588814, 2011;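 active = activation above the run's mean compound activation plus 3 SD, cut at about 16% in these data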;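 also: peak over basal fluorescence ratio within a 140 s kinetic read after compound addition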
Target sequence (P11229 whole entry, looked up): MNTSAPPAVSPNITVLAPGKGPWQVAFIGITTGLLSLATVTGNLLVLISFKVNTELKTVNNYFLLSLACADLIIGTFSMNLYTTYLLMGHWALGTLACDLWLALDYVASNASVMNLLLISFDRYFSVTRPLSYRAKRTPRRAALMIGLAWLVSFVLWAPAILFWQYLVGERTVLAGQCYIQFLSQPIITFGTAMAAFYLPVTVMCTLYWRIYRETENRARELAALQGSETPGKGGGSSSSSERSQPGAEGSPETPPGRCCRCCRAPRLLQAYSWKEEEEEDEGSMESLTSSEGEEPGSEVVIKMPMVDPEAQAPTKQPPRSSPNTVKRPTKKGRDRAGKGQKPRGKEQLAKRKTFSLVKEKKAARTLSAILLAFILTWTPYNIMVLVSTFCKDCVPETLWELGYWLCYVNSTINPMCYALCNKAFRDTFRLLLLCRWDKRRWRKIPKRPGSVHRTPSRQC
CHO-K1 Ca antag – counter-screen for M1 antagonists: effect in parental CHO-K1 cells; ATP-induced calcium, Fluo-8 fluorescence; inhibition, % at 3 µM; 360,000 tested, 0.6% active;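 active = inhibition above a per-plate cutoff, the plate's mean sample inhibition plus 3 SD, cut at about 24% in these data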;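 also: 0% = DMSO plus EC80 ATP and 100% = DMSO alone without ATP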
CHRM1 antagonist – human M1 muscarinic receptor antagonists, primary screen, CHO-K1 cells, Fluo-8 calcium fluorescence, 1536-well; Muscarinic acetylcholine receptor M1 (Homo sapiens), P11229; CHO-K1 hM1, ACh EC80 antagonist; inhibition, % at 3 µM; 360,000 tested, 1.3% active; AID 588852, 2011;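 active = percent inhibition above its own plate's cutoff, namely the mean of that plate's compound wells plus 3 SD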;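 also: peak over basal fluorescence ratio during 140 s after agonist addition; 0% = ACh EC80 plus DMSO and 100% = DMSO alone without agonist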
M1 ag parental – counter-screen for M1 agonists: effect in parental CHO-K1 cells; AID 602248, 2012; 360,000 tested, 0.48% active; activation, % at 3 µM; Fluo-8 calcium fluorescence; scaled to maximal ATP response, vehicle zero; in the data active = activation above about 15%;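 also: untransfected CHO-K1 host cells lacking M1 receptor as counterscreen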
M1 PAM parental – nonselective calcium activators in parental CHO-K1 cells, primary screen, counter-screen for M1 PAM project, cell-based, Fluo-8 calcium fluorescence, full deck, 1536-well. ATP EC20; 0% at ATP EC20, 100% at ATP max. activation, % at 3 µM. 360,000 tested, 0.02% active. AID 602247, 2012;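 active = activation above the run cutoff, the mean activation of all test compounds plus 3 SD, cut at about 40% in these data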;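 also: peak over basal fluorescence ratio in a 140 s read after ATP addition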
CHRM1 PAM – human M1 muscarinic receptor positive allosteric modulators, primary screen, CHO-K1 cells, Fluo-8 calcium fluorescence, 1536-well; Muscarinic acetylcholine receptor M1 (Homo sapiens), P11229; CHO-K1 hM1, ACh EC20; 0% = ACh EC20, 100% = maximal ACh; activation, % at 3 µM; 360,000 tested, 0.088% active; AID 588819, 2011; in the data active = activation above about 19%, passing the limit was not always enough
Starred values were filed as active, the others as inactive; / = no result given.

SMILES | CHRM1 agonist | CHO-K1 Ca antag | CHRM1 antagonist | M1 ag parental | M1 PAM parental | CHRM1 PAM
COc1ccc(/C=N/NC(=O)c2nnn(-c3nonc3N)c2-c2cccc(OC)c2)cc1 | 38* | -16 | -8 | 9 | 29 | 4
COc1ccc(CNC(=O)c2cccc3c(-c4cccc(C(N)=O)c4)coc23)cc1OC | 5 | 26* | 39* | 11 | -14 | -19
CCC1CCCCN1CCCNC(=O)CNC(=O)c1nn(-c2ccc(OC)c(Cl)c2)c(=O)c2ccccc12 (stereo not given) | -13 | -2 | 49* | 0 | 15 | -30
Cc1ccccc1CN1C(=O)/C(=C\c2ccc(C(=O)NCCN3CCOCC3)cc2)Sc2ccccc21 | -1 | -4 | -1 | 2 | 6 | 4
CC(=O)NC(Nc1c(C)n(C)n(-c2ccccc2)c1=O)C(Cl)(Cl)Cl (stereo not given) | -2 | -6 | -8 | 0 | -4 | 6
COc1ccc(C(CNC(=O)c2cccc(NS(=O)(=O)c3ccccc3)c2)N(C)C)cc1 (stereo not given) | -6 | -3 | 48* | 0 | 8 | -20
O=C(N[C@@H]1c2ccccc2CC[C@@H]1OCc1ccccc1)c1ccc(C(F)(F)F)cc1 | -5 | -10 | -13 | 0 | 18 | 4
COc1ccc(C(=O)NC(C(=O)OCC(=O)Nc2sccc2C(N)=O)C(C)C)cc1 (stereo not given) | 2 | 1 | 11 | 7 | -13 | -1
CN1CCN(/C=N/c2c(C#N)cnn2-c2ccccc2)CC1 | -3 | -2 | 30* | 0 | 4 | -13
O=S(=O)(c1cc(F)ccc1F)N1CCN(c2ncnc3ccccc23)CC1 | 0 | 5 | 31* | 18* | -3 | -13
CCOC(=O)C1CCCN(C(=O)c2ccc(Cl)c(S(=O)(=O)N3CCc4ccccc43)c2)C1 (stereo not given) | -3 | -21 | 12 | 9 | 10 | -5
N#Cc1c(-c2ccco2)ccn(Cc2cccc(F)c2)c1=O | -5 | -10 | -9 | 2 | 9 | 8
Cc1cc(S(=O)(=O)N2CCN(c3ccc(F)cc3)CC2)ccc1-n1cnnn1 | -6 | -16 | -5 | 6 | 9 | 4
CCOC(=O)Cn1c(=O)oc2cc(S(=O)(=O)NCCc3ccc(C)cc3)ccc21 | 4 | -5 | -10 | 4 | 11 | 3
Cc1ccc(S(=O)(=O)N2CCC(C(=O)NCc3ccccc3CN3CCCC3)CC2)cc1 | -8 | -3 | 35* | 0 | 4 | -23
c1ccc(C(CN2CCCCC2)Oc2ccccn2)cc1 (stereo not given) | -5 | 9 | 83* | 0 | -22 | -27
Cc1ccc(C(=O)Nc2cccc(C(F)(F)F)c2)cc1NC(=O)c1csc(-c2ccncc2)n1 | -2 | 4 | 5 | 0 | -10 | -6
CCN1C[C@@H]2[C@@H]3C(=O)N(C)C(=O)[C@@H]3[C@](CC)(C1=O)N2C(=O)c1ccc(C)cc1 | -3 | -17 | -6 | 0 | 22 | 3
CCn1nc(C)c(CN2CCCC(CO)(Cc3cccc(Cl)c3)C2)c1C (stereo not given) | -6 | -14 | 54* | 2 | 8 | -23
CCCCn1nnnc1C(c1ccccc1)N1CCN(C/C=C/c2ccccc2)CC1 (stereo not given) | -7 | -4 | 53* | 0 | 3 | -26
CCCn1cc(CN2CCN(Cc3ccc(C)o3)C(CCO)C2)c(C)n1 (stereo not given) | -8 | -12 | -7 | 0 | 23 | 6
C[C@H]1CN=C(N(C)C)N1CC1CCC(C(C)(C)C)CC1 (stereo not given in full) | -10 | -17 | 51* | 2 | 16 | -32
Cc1cc(C)cc(NC(=O)Nc2ccc3c(c2)N(C)C(=O)CS3)c1 | -2 | 21 | 44* | 13 | -2 | -29
CCOc1ccccc1NC(=S)NCC1CCCO1 (stereo not given) | -6 | -5 | -2 | 4 | 18 | 3
COc1ccc(CSc2nc(C)cc(=O)[nH]2)cc1Br | -3 | -3 | -7 | 19* | 18 | 4
